Here are results for 38 sequences from publication PMC3218832.

This assay addresses RELA (p65) subunit of heterodimer;p52 subunit (Homo sapiens;Homo sapiens, UniProt Q04206;Q00653 1-307;4-332). Briefly: protein binding microarray; high values mean tight binding. The following applies: dsDNA, one strand shown.
For AGATGGCTCCC, the binding signal is -0.797 z-score.

As for AGATTGACCCT, the binding signal is -0.704 z-score.

With AGAAAGTCCCC, the binding signal worked out at 1.96 z-score.

GGGTAAGTCCT: the binding signal is 0.851 z-score.

With GGGAACGCCCT, the binding signal came out at 0.418 z-score.

GAGAGCGCCCT yielded a binding signal of -1.01 z-score.

On to CGAATGATCCT, for which the binding signal was -0.935 z-score.

Turning to GAGGTAGTCCC, the binding signal came to 0.326 z-score.

For the sequence AGAATAATCCT, the binding signal is -0.846 z-score.

Consider AAGAGCATCCT, for which the binding signal was -1.17 z-score.

Sequence CGGGAACTCCT showed a binding signal of 0.17 z-score.

Sequence AAAAATTCCCC returned a binding signal of 2.54 z-score.

In turn, AGGTGCACCCC had a binding signal of 0.549 z-score.

GAATGATCCCC registered a binding signal of 0.697 z-score.

Regarding CAGTGGCTCCC, the binding signal was -0.817 z-score.

For the sequence GAGAGGGTCCC, the binding signal was -0.187 z-score.

On to GGAAGACTCCT, for which the binding signal was -1.02 z-score.

GAATATTCCCT returned a binding signal of 1.28 z-score.

The sequence AGGAAGCCCCC came in with a binding signal of 1.31 z-score.

In turn, CAAGTCACCCC came in with a binding signal of -0.613 z-score.

GAGGGCTCCCC registered a binding signal of -0.108 z-score.

AAGTTGATCCC displayed a binding signal of -0.719 z-score.

Sequence CAAGGTACCCT gave a binding signal of -0.317 z-score.

GAAGTGCTCCT: the binding signal was -1.01 z-score.

GGAGGACCCCT displayed a binding signal of 0.173 z-score.

Sequence GGAATATCCCT registered a binding signal of 1.36 z-score.

For the sequence AGAAGCATCCC, the binding signal was -0.795 z-score.

AGGAAACTCCT came in with a binding signal of -0.54 z-score.

On to CAGTAGGTCCC, for which the binding signal is -0.347 z-score.

The sequence GGGTTACTCCC returned a binding signal of 0.789 z-score.

Sequence CGGGACTCCCC came in with a binding signal of 1.9 z-score.

On to CGGTAAACCCT, for which the binding signal worked out at 0.0419 z-score.

In turn, AAGAGGCCCCT came in with a binding signal of -0.248 z-score.

With GGATAGGTCCC, the binding signal is -0.141 z-score.

In turn, CAGTGCATCCT displayed a binding signal of -0.986 z-score.

For GAATGAGCCCT, the binding signal was -0.989 z-score.

Turning to GAATATCCCCC, the binding signal turned out to be 1.64 z-score.

CAAGGTTCCCC yielded a binding signal of 1.31 z-score.
